The sample as a whole holds a higher share of hits than the screen did.
BJeLR viability: BJeLR cell viability loss, primary screen, luminescence, CellTiterGlo ATP; BJeLR fibroblasts viability, 48 h; HRASV12, hTERT and SV40 LT/ST transformed; viability loss activity score, % (no concentration beside the values); 0.64% of 30,000 active; AID 2275, 2010; in the data active = viability loss activity score above about 50%;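 note: higher score means fewer live cells and less ATP luminescence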
Hedgehog inh: Hedgehog pathway signaling inhibitors, primary screen, luminescence, Shh-LIGHT2 cells, Gli-luciferase. Shh-LIGHT2 Gli-luciferase reporter, 30 h. inhibition, % (test concentration not listed). 2.1% of 22,000 active. AID 2313, 2010;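 active = mean inhibition across valid replicates above about 65%, limit read from the data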;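 note: pathway switched on by Shh-conditioned medium diluted 1 in 25 in low serum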
Large screens that a line does not name were inactive.

On1onc2c3cc(-c4ccccc4)nc3ccc21	BJeLR viability 61, Hedgehog inh 99
O=C(/C=c1\[nH]/c(=C/c2ccc(F)cc2)c(=O)[nH]c1=O)c1ccccc1	BJeLR viability 70 (no result: Hedgehog inh)
Cc1ccc(C(C)C)c(OCc2ccc(N)cc2)c1	none
O=c1oc(-c2ccccn2)nc2ccccc12	none
O=C(/C=N/O)Nc1cc(C(F)(F)F)cc(C(F)(F)F)c1	Hedgehog inh 69.4
O=C1NCC2(CCN(CCc3ccccc3)CC2)O1	none
N#CC(C#N)=C(Nc1ccccc1Cl)SCc1cccc(F)c1	Hedgehog inh 112
C[C@@H]1CCCCO[C@@H](CN(C)C(=O)Nc2ccc(F)cc2)[C@@H](C)CN([C@H](C)CO)C(=O)c2cc(NS(=O)(=O)c3cn(C)cn3)ccc2O1	none (no result: BJeLR viability)
OC(CN1CCOCC1)c1ccccc1 (configuration not stated)	none (no result: Hedgehog inh)
Clc1ccc2nc(-c3cccnc3)c(Nc3ccccc3)n2c1	none (no result: Hedgehog inh)
CC(C)(C)OC(=O)N1C(N)=C(C#N)C2(CCOCC2)c2[nH]c(C(F)(F)F)nc21	none
C[S+](O)c1ccc(CSc2nc(-c3ccc(F)cc3)c(-c3ccncc3)[nH]2)cc1 (configuration not stated)	none
CCc1c(C)c(C#N)c2nc3ccccc3n2c1NCCC(C)C	none (no result: Hedgehog inh)
C[C@@H]1CN([C@H](C)CO)C(=O)c2cccc(NS(=O)(=O)c3ccc(F)cc3)c2O[C@H]1CN(C)S(=O)(=O)c1ccccc1	none
CCOC(=O)c1nn(-c2ccccc2)c(C#N)c1NC(=O)c1nn(CC)cc1Br	Hedgehog inh 65.8
C[C@H](CO)N1C[C@H](C)[C@@H](CN(C)S(=O)(=O)c2ccc(F)cc2)Oc2c(NC(=O)NC3CCCCC3)cccc2C1=O	none
CCOC(=O)c1cnc2c(c(C)nn2C)c1Sc1nnc(SC)s1	Hedgehog inh 83.8
O=c1oc(Cl)c(Cl)c2ccccc12	BJeLR viability 55, Hedgehog inh 79
CN(Cc1ccccc1)C(=O)Cn1nc(-c2ccc(Cl)cc2)ccc1=O	none (no result: Hedgehog inh)
NC(=O)c1cccn1Cc1ccc(Cl)cc1	none (no result: Hedgehog inh)
COc1ccc2c(c1)CCC1C2CCC2(C)C(=O)CCC12 (configuration not stated)	none
CC(C)CCOc1ccc(C(=O)C(CN2CCOCC2)c2ccccc2)cc1 (configuration not stated)	BJeLR viability 78 (no result: Hedgehog inh)
C[C@@H]1CN([C@@H](C)CO)C(=O)c2cc(NC(=O)CCN3CCOCC3)ccc2O[C@@H]1CN(C)Cc1ccc2c(c1)OCO2	none
CC(=O)N1c2ccc(S(=O)(=O)N3CCc4ccccc43)cc2CC1C (configuration not stated)	none (no result: Hedgehog inh)
Cc1[nH]c2ccccc2c1C(c1c(C)[nH]c2ccccc12)C(C)C	none
C[C@@H]1CCCCO[C@H](CN(C)C(=O)Nc2ccccc2)[C@@H](C)CN([C@H](C)CO)C(=O)c2cc(NC(=O)NC3CCCCC3)ccc2O1	none (no result: BJeLR viability)
Cc1ccc2nc(-c3ccncc3)cc(-c3ccccc3)c2c1	none (no result: Hedgehog inh)
CC[C@H](CO)Nc1nc(NCc2ccccc2)c2ncn(C(C)C)c2n1	none
C[C@H](CO)N1C[C@H](C)[C@@H](CN(C)S(=O)(=O)c2cccs2)Oc2c(NC(=O)c3ccc(-c4nccs4)cc3)cccc2C1=O	none
Cc1ccc(S(=O)(=O)N(C)C[C@H]2Oc3c(NC(=O)NC4CCCCC4)cccc3C(=O)N([C@H](C)CO)C[C@H]2C)cc1	none
CC(=O)Nc1ccc(S(=O)(=O)NC(C)C)cc1	none (no result: Hedgehog inh)
C[C@@H]1CN([C@@H](C)CO)C(=O)c2cccc(NC(=O)c3ccc(-c4nccs4)cc3)c2O[C@H]1CN(C)Cc1ccc(Oc2ccccc2)cc1	none
C[C@@H]1CCCCO[C@H](CN(C)S(=O)(=O)c2ccc(F)cc2)[C@@H](C)CN([C@H](C)CO)C(=O)c2cc(NS(=O)(=O)c3ccc(F)cc3)ccc2O1	none (no result: BJeLR viability)
COc1c(Cc2ccccc2O)c(O)c(Cc2ccccc2O)c(O)c1C(=O)CCc1ccccc1	Hedgehog inh 89
COc1cccc(/C=N/O)c1O	none
Nn1c(SCc2ccc(F)c3ccccc23)nc2ccccc2c1=O	none (no result: Hedgehog inh)
COc1ccc([C@@H]2O[C@@H](c3ccc(OC)c(OC)c3)[C@@H](C)[C@@H]2C)cc1OC	none
CC1=C(C#N)C(C(F)(F)F)(C(F)(F)F)N=C(C2CCCCC2)N1	Hedgehog inh 105
CCOC(=O)CCc1c(C)c(C#N)c2nc3ccccc3n2c1Cl	BJeLR viability 88 (no result: Hedgehog inh)
C[C@@H]1CCCCO[C@H](CN(C)Cc2ccccc2)[C@@H](C)CN([C@H](C)CO)C(=O)c2cc(NC(=O)Nc3ccc(F)cc3)ccc2O1	Hedgehog inh 67 (no result: BJeLR viability)
O=S(=O)(c1ccc(Cl)cc1)N1CCc2ccccc21	Hedgehog inh 81
C[C@@H]1CN([C@H](C)CO)C(=O)c2cccc(NC(=O)C3CCOCC3)c2O[C@H]1CN(C)Cc1ccc(Cl)c(Cl)c1	Hedgehog inh 70.4
C[C@@H]1CN([C@@H](C)CO)C(=O)c2cc(NC(=O)Cc3cn(C)c4ccccc34)ccc2O[C@@H]1CN(C)S(=O)(=O)c1cccs1	none
COc1ccc(NC(=O)Nc2cccc3c2O[C@@H](CN(C)C(=O)Nc2ccc4c(c2)OCO4)[C@@H](C)CN([C@H](C)CO)C3=O)cc1	none
C[C@H](CO)N1C[C@H](C)[C@@H](CN(C)Cc2ccc(Cl)c(Cl)c2)Oc2c(NC(=O)C3CCOCC3)cccc2C1=O	none
CC(=O)O[C@@H]1c2c(ccc3ccc(=O)oc23)OC(C)(C)[C@@H]1OC(=O)C=C(C)C	none
CO[C@@H]1C=C[C@@]23c4cc5c(cc4CN(CC2O)[C@H]3C1)OCO5 (some centres not stated)	Hedgehog inh 88

Compound activity (PubChem BioAssay)
